Data: PubChem BioAssay (NCATS)
Records with an inconclusive call do not appear. Activity calls are given as the source filed them. Unless noted, calls come from the whole dose curve; as a rule, active = well fitted curve in the direction sought with a large enough effect; inconclusive = small, poorly fitted or top-dose-only effect, or another doubt; inactive = no such curve, though single readings can be large; an effect the other way counts as inactive or inconclusive.

How the values were obtained:
[1] = qHTS assay to identify small molecule inhibitors of chordoma cells - UCH-2 (AID 1259356); note: potency is the fitted concentration of half-maximal effect
[2] = P-glycoprotein substrates identified in KB-8-5-11 adenocarcinoma cell line, qHTS therapeutic library screen (AID 1346987); note: nearly all actives have a fitted effect of over 65% in size; note: potency is the fitted concentration of half-maximal effect
In short: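 KB-8-5-11, a colchicine-selected P-gp-overexpressing KB-3-1 subline, was grown without colchicine for the assay. Cells were seeded at 500 cells/well, dosed in concentration-response and incubated 72 h at 37 degree C, 5% CO2. Viability was read by CellTiter-Glo luminescence.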

[3] = Natriuretic polypeptide receptor (hNpr1) antagonism - Pilot counterscreen GloSensor control cell line (AID 1347045; calls by dose curve; note: series mostly up to about 38 µM; % is set by controls: 0 for no effect and ±100 for the full control effect)
In short: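 HEK293 cGMP GloSensor cells preloaded 2 h with 2% GloSensor reagent, then compound 30 min before baseline luminescence read. Stimulated with 50 uM sodium nitroprusside, 20 min at room temperature, then read again; counterscreen for Npr1 antagonism.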

[4] = target: Atrial natriuretic peptide receptor 1 (Homo sapiens) (UniProt P16066); assay: Natriuretic polypeptide receptor (hNpr1) antagonism - Pilot screen (AID 1347049; calls by dose curve;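 note: agonist-evoked cGMP luminescence read 20 min after hNppA addition; series mostly up to about 58 µM; % is set by controls: 0 for no effect and ±100 for the full control effect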)
In short: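 HEK293 cells co-expressing hNpr1 and the GloSensor pGS-40F cGMP luciferase sensor were preloaded with 2% GloSensor reagent for 2 h. Compounds were added for 30 min at room temperature, then cells were stimulated with 0.1 nM hNppA for 20 min before luminescence readout.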

[5] = target: Atrial natriuretic peptide receptor 2 (Homo sapiens) (UniProt P20594); assay: Natriuretic polypeptide receptor (hNpr2) antagonism - Pilot subtype selectivity assay (AID 1347050; calls by dose curve; note: % is set by controls: 0 for no effect and ±100 for the full control effect)
In short: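 cGMP-sensor HEK293/hNpr2 cells; 2% GloSensor reagent 2 h RT; compounds 30 min; baseline luminescence read; 1 nM hNppC agonist 20 min RT; final luminescence read by CCD camera. Antagonism = reduced post-agonist signal.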

[6] = NS1 protein of Zika virus - qHTS assay to identify small molecule inhibitors in human HEK 293 cells (AID 1347053);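 note: series mostly up to about 46 µM; plate controls were infected untreated cells for no effect and uninfected cells for full effect; nearly all actives have a fitted effect of over 55% in size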
In short: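 HEK 293 cells, seeded 20 h at 37 C, were pretreated with compound 1 h, then infected with ZIKV MR766 (MOI = 0.5) for 24 h. NS1 was read by TR-FRET with two anti-NS1 antibodies, normalized to uninfected and infected wells.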

[7] = target: T1, Tyrosine-protein phosphatase non-receptor type substrate 1 (Homo sapiens) + Leukocyte surface antigen CD47 (Homo sapiens) (UniProt P78324+Q08722); assay: CD47-SIRPalpha protein protein interaction - HTRF assay qHTS validation (AID 1347058; active = well fitted curve in the direction sought with a large enough effect in the signal ratio, not every such curve was filed as active; the % refers to the signal ratio; note: series mostly up to about 38 µM; 0% is about no effect)
In short: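 TR-FRET read (Ch1/Ch2 ratio) of soluble extracellular CD47 and Avi-biotinylated SIRPalpha domains in PBS pH 7.4 with 0.05% IGEPAL; 7-point compound titration. Sequential 30 min room-temperature steps; non-biotinylated SIRPalpha as control inhibitor.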

[8] = target: T1, Tyrosine-protein phosphatase non-receptor type substrate 1 (Homo sapiens) + Leukocyte surface antigen CD47 (Homo sapiens); assay: CD47-SIRPalpha protein protein interaction - Alpha assay qHTS validation (AID 1347059);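 note: bead proximity luminescence from CD47 binding SIRPalpha after compound preincubation with SIRPalpha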; note: potency is the fitted concentration of half-maximal effect
In short: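 Soluble extracellular domains: Avi-tag biotinylated SIRPalpha (25 nM) preincubated 30 min RT with compound, then 6His-CD47 (12.5 nM) 30 min; Ni-NTA acceptor and streptavidin donor beads (10 ug/mL) 30 min, AlphaScreen read. PBS pH 7.4, 0.05% IGEPAL.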

[9] = target: Parathyroid hormone/parathyroid hormone-related peptide receptor (Homo sapiens) (UniProt Q03431); assay: qHTS for PTHR1 Agonists: Optimization Screen against the NCGC LOPAC library (AID 1347079);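 note: GloSensor cAMP luminescence in HEK-293 GP2 cells expressing human PTHR1 with IBMX; 0% is about no effect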
In short: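 Agonist readout: GloSensor cAMP luminescence, read after 15 min at room temperature. HEK-293-derived GP2 line carries PTHR1; compounds tested as a titration for 1 hr at 37C in presence of IBMX. M-PTH (1-15) served as control.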

[10] = qHTS of pediatric cancer cell lines to identify multiple opportunities for drug repurposing: Primary screen for TC32 cells (AID 1347089); note: nearly all actives have a fitted effect of over 60% in size; note: potency is the fitted concentration of half-maximal effect; for activity change, negative = cytotoxic: % is set by controls: 0 for no effect and ±100 for the full control effect
In short: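 Measured quantity: luminescence from CellTiter-Glo, reflecting metabolically active TC32 cells following 48 h of compound. Curves came straight from multi-point titrations, with 8 or 11 points in primary and 11 in confirmatory screening.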

[11] = qHTS of pediatric cancer cell lines to identify multiple opportunities for drug repurposing: Primary screen for DAOY cells (AID 1347090); note: nearly all actives have a fitted effect of over 55% in size; note: potency is the fitted concentration of half-maximal effect;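 for activity change, negative = cytotoxic: series mostly up to about 46 µM; plate controls were DMSO for no effect and bortezomib for full effect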
In short: (§1)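 Eight- or eleven-point concentration series, 48 h treatment at 37 degrees C in growth media; readout CellTiter-Glo luminescence. Potency and efficacy were taken from the concentration-response curves.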

[12] = qHTS of pediatric cancer cell lines to identify multiple opportunities for drug repurposing: Primary screen for SJ-GBM2 cells (AID 1347091); note: potency is the fitted concentration of half-maximal effect;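 for activity change, negative = cytotoxic: plate controls were DMSO neutral control for no effect and bortezomib for full effect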
In short: as §1

[13] = qHTS of pediatric cancer cell lines to identify multiple opportunities for drug repurposing: Primary screen for A673 cells (AID 1347092); note: nearly all actives have a fitted effect of over 45% in size; note: potency is the fitted concentration of half-maximal effect
In short: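 Cells are plated, rested 5 h, dosed by pintool, incubated 48 h, then lysed with CellTiter-Glo and read by luminescence. DMSO is the neutral control; bortezomib at 2.3 uM final is the positive control.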

[14] = qHTS of pediatric cancer cell lines to identify multiple opportunities for drug repurposing: Primary screen for BT-37 cells (AID 1347094); note: potency is the fitted concentration of half-maximal effect;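 for activity change, negative = cytotoxic: series mostly up to about 57 µM; plate controls were DMSO for no effect and bortezomib for full effect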
In short: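 Quantitative HTS format: each compound titrated (MIPE 11 points from 0.78 nM, NPC 8 points from 0.59 nM) onto cells plated 5 hours earlier. After 48 h at 37 degrees C, CellTiter-Glo luminescence was recorded.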

[15] = qHTS of pediatric cancer cell lines to identify multiple opportunities for drug repurposing: Primary screen for SK-N-MC cells (AID 1347093); note: potency is the fitted concentration of half-maximal effect;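 for activity change, negative = cytotoxic: series mostly up to about 46 µM; plate controls were DMSO neutral control for no effect and bortezomib for full effect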
In short: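 Metabolically active cells were quantified by ATP-dependent luminescence (CellTiter-Glo, 15 min at room temperature) following 48 h treatment. Cells had been plated at 500-1,000 per well and settled for 5 h beforehand.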

[16] = target: T1, Tyrosine-protein phosphatase non-receptor type substrate 1 (Homo sapiens) + Leukocyte surface antigen CD47 (Homo sapiens); assay: CD47-SIRPalpha protein protein interaction - LANCE assay qHTS validation (AID 1347057; active = well fitted curve in the direction sought with a large enough effect in the signal ratio, with a control signal flat, not every such curve was filed as active; the % refers to the signal ratio; note: series mostly up to about 38 µM; 0% is about no effect)
In short: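 First, His-tagged CD47 and Eu-labelled anti-His antibody met the compound for 30 min; next, site-specifically biotinylated SIRPalpha was added for 30 min; finally streptavidin-APC was added before reading the TR-FRET ratio.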

Sequence of Parathyroid hormone/parathyroid hormone-related peptide receptor (Homo sapiens) (Q03431 whole entry, looked up): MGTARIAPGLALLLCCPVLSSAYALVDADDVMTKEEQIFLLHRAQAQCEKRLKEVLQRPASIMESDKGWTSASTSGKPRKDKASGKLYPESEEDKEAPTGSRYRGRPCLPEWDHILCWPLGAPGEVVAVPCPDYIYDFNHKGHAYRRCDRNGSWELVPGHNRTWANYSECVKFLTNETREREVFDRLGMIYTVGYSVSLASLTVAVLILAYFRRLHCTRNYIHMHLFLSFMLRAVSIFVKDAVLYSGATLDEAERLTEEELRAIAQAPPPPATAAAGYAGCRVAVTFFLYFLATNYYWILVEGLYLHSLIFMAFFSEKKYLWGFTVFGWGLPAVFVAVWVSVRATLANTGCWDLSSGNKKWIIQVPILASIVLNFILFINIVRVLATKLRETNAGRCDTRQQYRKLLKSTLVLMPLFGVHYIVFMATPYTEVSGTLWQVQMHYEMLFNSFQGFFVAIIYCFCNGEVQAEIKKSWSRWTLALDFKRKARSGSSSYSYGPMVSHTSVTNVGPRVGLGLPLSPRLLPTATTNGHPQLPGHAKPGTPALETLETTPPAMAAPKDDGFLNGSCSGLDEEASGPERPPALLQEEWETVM
Sequence of Atrial natriuretic peptide receptor 2 (Homo sapiens) (P20594 whole entry, looked up): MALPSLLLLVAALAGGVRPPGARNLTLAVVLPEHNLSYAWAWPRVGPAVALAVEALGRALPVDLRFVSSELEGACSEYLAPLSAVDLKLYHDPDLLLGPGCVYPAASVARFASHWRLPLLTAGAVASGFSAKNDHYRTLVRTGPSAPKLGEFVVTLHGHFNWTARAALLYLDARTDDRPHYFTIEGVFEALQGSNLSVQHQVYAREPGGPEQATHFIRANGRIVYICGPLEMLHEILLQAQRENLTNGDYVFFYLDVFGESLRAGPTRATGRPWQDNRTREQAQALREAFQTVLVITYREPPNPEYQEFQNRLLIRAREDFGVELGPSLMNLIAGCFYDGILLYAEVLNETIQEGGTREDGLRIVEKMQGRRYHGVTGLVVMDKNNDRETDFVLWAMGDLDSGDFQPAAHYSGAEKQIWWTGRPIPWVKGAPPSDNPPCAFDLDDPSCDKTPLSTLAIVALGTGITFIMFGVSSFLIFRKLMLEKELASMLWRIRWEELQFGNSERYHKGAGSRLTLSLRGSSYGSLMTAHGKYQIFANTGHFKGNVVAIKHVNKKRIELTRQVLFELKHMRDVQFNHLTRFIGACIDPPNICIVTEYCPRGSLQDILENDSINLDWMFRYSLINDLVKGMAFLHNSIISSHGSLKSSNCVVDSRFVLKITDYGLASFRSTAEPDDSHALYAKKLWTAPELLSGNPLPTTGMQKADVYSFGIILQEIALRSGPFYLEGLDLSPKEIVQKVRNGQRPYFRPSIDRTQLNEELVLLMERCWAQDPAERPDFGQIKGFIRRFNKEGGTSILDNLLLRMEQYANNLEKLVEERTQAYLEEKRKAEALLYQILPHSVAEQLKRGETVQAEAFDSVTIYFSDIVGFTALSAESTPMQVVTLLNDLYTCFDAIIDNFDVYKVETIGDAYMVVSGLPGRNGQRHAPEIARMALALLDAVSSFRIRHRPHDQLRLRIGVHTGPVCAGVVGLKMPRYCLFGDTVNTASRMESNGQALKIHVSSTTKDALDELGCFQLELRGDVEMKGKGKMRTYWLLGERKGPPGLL
Sequence of Atrial natriuretic peptide receptor 1 (Homo sapiens) (P16066 whole entry, looked up): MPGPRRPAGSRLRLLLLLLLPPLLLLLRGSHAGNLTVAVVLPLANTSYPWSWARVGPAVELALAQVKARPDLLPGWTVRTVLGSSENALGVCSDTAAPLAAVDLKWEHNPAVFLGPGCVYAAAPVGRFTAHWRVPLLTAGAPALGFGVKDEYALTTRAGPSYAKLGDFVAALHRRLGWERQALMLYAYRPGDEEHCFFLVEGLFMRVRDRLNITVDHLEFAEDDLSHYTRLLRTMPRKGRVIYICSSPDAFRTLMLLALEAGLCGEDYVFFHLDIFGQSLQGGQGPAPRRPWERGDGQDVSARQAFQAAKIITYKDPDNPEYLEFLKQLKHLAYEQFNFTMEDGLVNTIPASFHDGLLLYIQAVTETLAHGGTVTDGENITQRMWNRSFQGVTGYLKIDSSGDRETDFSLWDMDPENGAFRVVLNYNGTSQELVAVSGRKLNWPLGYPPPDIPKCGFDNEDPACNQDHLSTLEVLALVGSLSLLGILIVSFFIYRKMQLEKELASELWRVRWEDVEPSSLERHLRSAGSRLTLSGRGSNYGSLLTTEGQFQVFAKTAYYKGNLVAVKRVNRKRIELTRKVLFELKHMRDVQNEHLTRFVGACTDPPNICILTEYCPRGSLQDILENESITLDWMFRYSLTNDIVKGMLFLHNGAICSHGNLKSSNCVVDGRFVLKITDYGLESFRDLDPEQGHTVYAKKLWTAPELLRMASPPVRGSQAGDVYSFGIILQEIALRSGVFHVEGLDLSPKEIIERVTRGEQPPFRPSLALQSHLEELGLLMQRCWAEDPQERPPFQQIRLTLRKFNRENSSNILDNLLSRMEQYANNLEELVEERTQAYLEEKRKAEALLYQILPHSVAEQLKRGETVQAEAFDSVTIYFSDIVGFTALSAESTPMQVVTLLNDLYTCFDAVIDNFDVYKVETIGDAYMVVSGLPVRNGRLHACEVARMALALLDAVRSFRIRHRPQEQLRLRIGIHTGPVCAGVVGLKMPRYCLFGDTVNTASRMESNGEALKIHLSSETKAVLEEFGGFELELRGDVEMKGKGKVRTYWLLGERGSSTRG
T1 sequence (P78324 whole entry, looked up, the tested form may be a part): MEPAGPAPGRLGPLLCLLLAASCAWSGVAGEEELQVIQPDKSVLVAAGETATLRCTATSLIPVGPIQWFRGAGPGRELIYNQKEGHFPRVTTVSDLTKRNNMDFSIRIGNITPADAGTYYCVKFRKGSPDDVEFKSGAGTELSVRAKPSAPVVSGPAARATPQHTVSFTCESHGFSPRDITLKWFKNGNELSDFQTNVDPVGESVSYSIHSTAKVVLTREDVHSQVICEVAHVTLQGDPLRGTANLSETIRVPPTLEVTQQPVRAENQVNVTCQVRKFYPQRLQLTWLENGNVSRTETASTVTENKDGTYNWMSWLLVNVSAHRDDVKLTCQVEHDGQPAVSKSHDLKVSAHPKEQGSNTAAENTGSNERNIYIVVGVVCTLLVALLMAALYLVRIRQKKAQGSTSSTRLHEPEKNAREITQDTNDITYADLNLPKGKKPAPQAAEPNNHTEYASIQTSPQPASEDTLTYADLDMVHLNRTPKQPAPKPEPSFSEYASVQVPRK
T1 sequence (Q08722 whole entry, looked up, the tested form may be a part): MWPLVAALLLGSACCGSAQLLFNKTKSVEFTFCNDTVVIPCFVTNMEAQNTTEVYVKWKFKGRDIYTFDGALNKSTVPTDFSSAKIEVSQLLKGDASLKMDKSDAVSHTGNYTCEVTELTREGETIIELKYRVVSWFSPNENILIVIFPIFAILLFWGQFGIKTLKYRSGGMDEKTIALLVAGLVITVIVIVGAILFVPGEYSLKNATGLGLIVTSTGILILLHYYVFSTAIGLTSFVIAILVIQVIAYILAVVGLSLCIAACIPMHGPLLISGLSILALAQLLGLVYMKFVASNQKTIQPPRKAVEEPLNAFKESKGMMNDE

CCN(Cc1ccncc1)C(=O)C(CO)c1ccccc1 (stereo not given)
inactive: Potency [1] | Potency [2] | Potency [3] | Potency [4] | Potency [5] | outcome [6] | outcome [7] | Potency [8] | outcome [9] | Potency [10] | Potency [11] | Potency [12] | Potency [13] | Potency [14]

CCN1CCC[C@H]1CNC(=O)c1c(O)c(Cl)cc(Cl)c1OC
inactive: Potency [1] | Potency [2] | Potency [3] | Potency [4] | Potency [5] | outcome [6] | outcome [7] | Potency [8] | outcome [9] | Potency [11] | Potency [12] | Potency [13] | Potency [15] | Potency [14]

O=C(O)CP(=O)(O)O
inactive: Potency [1] | Potency [2] | Potency [3] | Potency [4] | Potency [5] | outcome [6] | outcome [16] | outcome [7] | Potency [8] | outcome [9] | Potency [11] | Potency [12] | Potency [13] | Potency [15] | Potency [14]

CC(C)(C)NCC(O)c1cc(O)cc(O)c1 (stereo not given)
inactive: Potency [1] | Potency [2] | Potency [3] | Potency [4] | Potency [5] | outcome [6] | outcome [16] | Potency [8] | Potency [11] | Potency [12] | Potency [13] | Potency [15] | Potency [14]

COC(=O)[C@@H](N)Cc1ccc(O)c(O)c1
inactive: Potency [1] | Potency [2] | Potency [3] | Potency [4] | Potency [5] | outcome [6] | outcome [16] | outcome [7] | Potency [8] | outcome [9] | Potency [11] | Potency [12] | Potency [13] | Potency [14]

NC(Cc1ccc(Cl)cc1)C(=O)O (stereo not given)
inactive: Potency [1] | Potency [2] | Potency [3] | Potency [4] | Potency [5] | outcome [6] | outcome [16] | outcome [7] | Potency [8] | outcome [9] | activity change, negative = cytotoxic [11] 15.2% [at 0.597 µM] | activity change, negative = cytotoxic [12] 16.4% [at 0.597 µM] | activity change, negative = cytotoxic [13] 16% [at 0.597 µM] | activity change, negative = cytotoxic [15] -1.75% [at 0.597 µM] | activity change, negative = cytotoxic [14] 9.97% [at 0.745 µM]

CCN(CC)CCNC(=O)c1cc(S(C)(=O)=O)ccc1OC
inactive: Potency [1] | Potency [2] | Potency [3] | Potency [4] | Potency [5] | outcome [6] | outcome [16] | Potency [8] | outcome [9] | Potency [10] | Potency [11] | Potency [12] | Potency [13] | Potency [15] | Potency [14]

c1cc(CN2CCCCC2)cc(OCCCNc2nc3ccccc3s2)c1
inactive: Potency [1] | Potency [4] | Potency [5] | outcome [6] | outcome [16] | outcome [7] | Potency [8] | outcome [9] | Potency [10] | Potency [11]
active: Potency [2] 14.6 µM

COCCc1ccc(OCC(O)CNC(C)C)cc1 (stereo not given)
inactive: Potency [1] | Potency [3] | Potency [4] | Potency [5] | outcome [6] | outcome [16] | outcome [7] | Potency [8] | outcome [9] | Potency [10] | Potency [11] | Potency [12] | Potency [13] | Potency [15] | Potency [14]

CN(C(=O)CCCOc1ccc2[nH]c(=O)ccc2c1)C1CCCCC1
inactive: Potency [1] | Potency [3] | Potency [4] | Potency [5] | outcome [6] | outcome [16] | outcome [7] | Potency [8] | outcome [9] | Potency [10] | Potency [11] | Potency [12] | Potency [13] | Potency [15] | Potency [14]

C[C@]12C=CC(=O)C=C1CC[C@H]1[C@@H]3C[C@@H](O)[C@](O)(C(=O)CO)[C@@]3(C)C[C@H](O)[C@@]12F
inactive: Potency [1] | Potency [2] | Potency [4] | Potency [5] | outcome [6] | outcome [9] | Potency [11] | Potency [12] | Potency [13] | Potency [15] | Potency [14]

CC(=O)Oc1cc(C(C)C)c(OCCN(C)C)cc1C
inactive: Potency [1] | Potency [2] | Potency [4] | Potency [5] | outcome [6] | outcome [9] | Potency [10] | Potency [11] | Potency [12] | Potency [13] | Potency [15] | Potency [14]

CC(=O)[C@]1(O)Cc2c(O)c3c(c(O)c2[C@@H](O[C@H]2C[C@H](N)[C@H](O)[C@H](C)O2)C1)C(=O)c1ccccc1C3=O
inactive: Potency [4] | Potency [5] | outcome [6] | outcome [9]
active: Potency [1] 1.16 µM | Potency [2] 4.11 µM | Potency [8] 16.5 µM | Potency [10] 0.47 µM | Potency [11] 2.11 µM | Potency [13] 0.422 µM | Potency [15] 0.237 µM | Potency [14] 0.174 µM

C[C@]12CCC(=O)C=C1CC[C@@H]1[C@@H]2C(=O)C[C@@]2(C)[C@H]1CC[C@]2(O)C(=O)CO
inactive: Potency [1] | Potency [2] | Potency [5] | outcome [6] | outcome [7] | Potency [8] | outcome [9] | Potency [10] | Potency [11] | Potency [12] | Potency [13] | Potency [15] | Potency [14]

NC(=O)N1c2ccccc2C=Cc2ccccc21
inactive: Potency [1] | Potency [2] | Potency [4] | Potency [5] | outcome [6] | outcome [16] | outcome [7] | Potency [8] | outcome [9] | Potency [10] | Potency [11] | Potency [12] | Potency [13] | Potency [15] | Potency [14]

O=C1NCN(c2ccccc2)C12CCN(CCCC(c1ccc(F)cc1)c1ccc(F)cc1)CC2
inactive: Potency [4] | Potency [5] | outcome [6] | outcome [9]
active: Potency [1] 25.9 µM | Potency [2] 14.6 µM | Potency [12] 23.7 µM | Potency [15] 16.8 µM

NC(=Nc1ccccc1)Nc1ccccc1
inactive: Potency [1] | Potency [2] | outcome [6] | Potency [11] | Potency [12] | Potency [13] | Potency [15] | Potency [14]

C[N+](C)(C)CCCCCCCCCC[N+](C)(C)C
inactive: Potency [1] | Potency [3] | Potency [4] | Potency [5] | outcome [6] | outcome [16] | outcome [7] | Potency [8] | outcome [9] | Potency [10] | Potency [11] | Potency [12] | Potency [13] | Potency [15] | Potency [14]
